{"source": "PubChem BioAssay (EPA / NIEHS)", "note": "Records with an inconclusive call do not appear. Active and inactive are the calls of the source. How the source made its calls: active means hit-call score of the fitted dose curve at least 0.9, where 1 is the maximum; inconclusive means response in the unintended direction; inactive means score below 0.9.", "data": [{"target": "Muscarinic acetylcholine receptor M2 (Homo sapiens) (UniProt P08172)", "sequence (P08172 whole entry, looked up)": "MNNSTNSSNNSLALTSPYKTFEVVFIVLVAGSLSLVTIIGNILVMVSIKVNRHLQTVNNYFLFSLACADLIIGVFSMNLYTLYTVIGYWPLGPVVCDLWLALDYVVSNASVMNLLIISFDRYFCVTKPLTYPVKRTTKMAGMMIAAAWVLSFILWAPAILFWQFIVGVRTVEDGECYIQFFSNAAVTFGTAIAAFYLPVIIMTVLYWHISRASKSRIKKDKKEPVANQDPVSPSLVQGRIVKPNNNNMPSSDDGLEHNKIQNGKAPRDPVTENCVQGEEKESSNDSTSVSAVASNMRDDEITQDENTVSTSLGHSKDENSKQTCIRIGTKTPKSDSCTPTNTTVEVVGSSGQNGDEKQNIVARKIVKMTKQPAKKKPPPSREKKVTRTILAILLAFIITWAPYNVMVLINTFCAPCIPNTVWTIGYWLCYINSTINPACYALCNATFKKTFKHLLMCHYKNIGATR", "test": "NVS_GPCR_hM2: NovaScreen (NVS) G Protein-Coupled Receptor Assay for human Muscarinic, M2 Receptor (AID 2283273)", "method_in_brief": "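Radioligand competition binding, cell-free, receptor from CHO; 1 h incubation; scintillation detection. Primary testing at 25 uM in duplicate.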", "values": [{"smiles": "Nc1cc(N)cc(C(=O)O)c1", "AC50": "38.1 µM (active)"}, {"smiles": "COC(=O)OC", "outcome": "inactive"}, {"smiles": "CN(CCOc1ccc(CC2SC(=O)NC2=O)cc1)c1ccccn1", "note": "(configuration not stated)", "AC50": "13.2 µM (active)"}, {"smiles": "CNC[C@H](O)c1cccc(O)c1", "AC50": "29.7 µM (active)"}]}, {"target": "human Thromboxane A2 Receptor (TXA2), TBXA2R (gene 6915) (UniProt P21731)", "sequence (P21731 whole entry, looked up)": "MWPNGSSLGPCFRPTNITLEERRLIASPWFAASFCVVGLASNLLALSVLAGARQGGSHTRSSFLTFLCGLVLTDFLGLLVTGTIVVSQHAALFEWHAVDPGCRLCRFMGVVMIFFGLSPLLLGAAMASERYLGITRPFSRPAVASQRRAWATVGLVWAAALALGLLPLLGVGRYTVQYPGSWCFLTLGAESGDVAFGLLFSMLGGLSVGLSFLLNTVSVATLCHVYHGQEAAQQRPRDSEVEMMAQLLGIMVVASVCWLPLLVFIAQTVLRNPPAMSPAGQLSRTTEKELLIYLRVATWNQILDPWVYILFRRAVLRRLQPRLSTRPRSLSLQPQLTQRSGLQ", "test": "NVS_GPCR_hTXA2: NovaScreen (NVS) G Protein-Coupled Receptor Assay for human Thromboxane A2 Receptor (TXA2) (AID 2283282);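 further: actives reduce bound radioligand signal relative to DMSO baseline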", "method_in_brief": "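Human platelet-derived receptor preparation incubated with test chemical and radiolabelled ligand for 1 hour, cell-free. Bound label was separated by filtration and counted; displacement relative to DMSO controls gave activity, screened at 25 uM, then titrated.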", "values": [{"smiles": "CCCCCCCCCC=O", "outcome": "inactive"}, {"smiles": "CCCCOCCOCCOCCOCCO", "outcome": "inactive"}, {"smiles": "O=C1CCc2ccccc2O1", "outcome": "inactive"}, {"smiles": "BrC1CCC(Br)C(Br)CCC(Br)C(Br)CCC1Br", "note": "(configuration not stated)", "AC50": "11.1 µM (active)"}, {"smiles": "CN(CCOc1ccc(CC2SC(=O)NC2=O)cc1)c1ccccn1", "note": "(configuration not stated)", "AC50": "1.45 µM (active)"}, {"smiles": "CCCCCCCCC=O", "outcome": "inactive"}]}, {"target": "human Peripheral-type Benzodiazepine Receptor (PBR), TSPO (gene 706) (UniProt P30536)", "sequence (P30536 whole entry, looked up)": "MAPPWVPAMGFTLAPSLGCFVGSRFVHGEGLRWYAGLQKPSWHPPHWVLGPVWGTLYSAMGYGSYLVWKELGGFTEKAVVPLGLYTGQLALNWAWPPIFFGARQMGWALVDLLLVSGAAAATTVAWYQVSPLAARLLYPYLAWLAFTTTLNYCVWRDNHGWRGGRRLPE", "test": "NVS_MP_hPBR: NovaScreen (NVS) Membrane Protein Assay for human Peripheral-type Benzodiazepine Receptor (PBR) (AID 2283331);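 further: hits reduce radioligand binding relative to DMSO baseline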", "method_in_brief": "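Using human colon-derived membranes, this one-endpoint binding test reads radioligand loss by scintillation after 1 h. Screening started at 25 uM in duplicate, with positive and negative controls on every plate, and actives moved to dose series.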", "values": [{"smiles": "CN(CCOc1ccc(CC2SC(=O)NC2=O)cc1)c1ccccn1", "note": "(configuration not stated)", "AC50": "5.39 µM (active)"}, {"smiles": "O=C(Oc1ccccc1)c1ccc(O)cc1", "AC50": "9.99 µM (active)"}, {"smiles": "C=CCOc1nc(OCC=C)nc(OCC=C)n1", "AC50": "14.3 µM (active)"}, {"smiles": "CCN(CC)c1ccc2c(-c3ccccc3C(=O)O)c3ccc(=[N+](CC)CC)cc-3oc2c1", "AC50": "16.8 µM (active)"}]}, {"target": "rat Peripheral-type Benzodiazepine Receptor (PBR), Tspo (gene 24230) (UniProt P16257)", "sequence (P16257 whole entry, looked up)": "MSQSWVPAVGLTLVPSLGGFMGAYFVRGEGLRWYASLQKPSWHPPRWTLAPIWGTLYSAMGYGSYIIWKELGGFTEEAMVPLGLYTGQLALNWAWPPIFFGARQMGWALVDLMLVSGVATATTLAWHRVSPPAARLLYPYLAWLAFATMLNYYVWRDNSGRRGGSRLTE", "test": "NVS_MP_rPBR: NovaScreen (NVS) Membrane Protein Assay for rat Peripheral-type Benzodiazepine Receptor (PBR) (AID 2283335)", "method_in_brief": "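Single-concentration duplicate screening at 25 uM preceded concentration-series retesting of actives. Binding of a specific radioligand to rat kidney membrane PBR was read by filtration radiodetection after 1 h, with plate-wise positive and negative controls.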", "values": [{"smiles": "CCCCCCCCCCC(CO)CCCCCCCC", "note": "(configuration not stated)", "outcome": "inactive"}, {"smiles": "CCCCCCCCCCCCCCCCCC(=O)OCC(CC)CCCC", "note": "(configuration not stated)", "outcome": "inactive"}, {"smiles": "CN(CCOc1ccc(CC2SC(=O)NC2=O)cc1)c1ccccn1", "note": "(configuration not stated)", "AC50": "12.9 µM (active)"}, {"smiles": "O=C(Oc1ccccc1)c1ccc(O)cc1", "AC50": "4.86 µM (active)"}, {"smiles": "C=CCOc1nc(OCC=C)nc(OCC=C)n1", "AC50": "6.87 µM (active)"}, {"smiles": "CCN(CC)c1ccc2c(-c3ccccc3C(=O)O)c3ccc(=[N+](CC)CC)cc-3oc2c1", "AC50": "13.2 µM (active)"}]}, {"target": "Estrogen receptor (Homo sapiens) (UniProt P03372)", "sequence (P03372 whole entry, looked up, the tested form may be a part)": "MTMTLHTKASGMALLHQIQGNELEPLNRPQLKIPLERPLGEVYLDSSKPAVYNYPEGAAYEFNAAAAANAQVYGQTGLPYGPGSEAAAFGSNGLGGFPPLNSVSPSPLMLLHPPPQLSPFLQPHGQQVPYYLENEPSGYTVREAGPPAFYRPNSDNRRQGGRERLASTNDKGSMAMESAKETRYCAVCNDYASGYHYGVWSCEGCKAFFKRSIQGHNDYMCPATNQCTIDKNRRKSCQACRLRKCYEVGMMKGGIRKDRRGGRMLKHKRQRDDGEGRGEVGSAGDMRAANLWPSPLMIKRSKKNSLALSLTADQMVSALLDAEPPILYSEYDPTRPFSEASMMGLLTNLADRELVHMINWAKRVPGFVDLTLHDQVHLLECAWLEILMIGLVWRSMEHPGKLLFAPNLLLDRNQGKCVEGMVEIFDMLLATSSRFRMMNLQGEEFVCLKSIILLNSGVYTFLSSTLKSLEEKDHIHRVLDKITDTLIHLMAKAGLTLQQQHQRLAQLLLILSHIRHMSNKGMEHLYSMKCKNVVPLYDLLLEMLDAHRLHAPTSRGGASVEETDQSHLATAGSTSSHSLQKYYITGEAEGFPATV", "test": "NVS_NR_hER: NovaScreen (NVS) Nuclear Receptor Binding Assay for human Estrogen Receptor (ER) (AID 2283348)", "method_in_brief": "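Radiodetection of ligand displacement in a lysate-based, cell-free format using MCF7 extracts, read at 18 hours. Duplicate 25 uM primary testing, then concentration series for actives.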", "values": [{"smiles": "CCCC(=O)c1cc(O)c(O)cc1O", "AC50": "7.55 µM (active)"}, {"smiles": "CNCCCC12CCC(c3ccccc31)c1ccccc12", "outcome": "inactive"}, {"smiles": "NNc1nc(-c2ccc(N)cc2)cs1", "outcome": "inactive"}, {"smiles": "CN(CCOc1ccc(CC2SC(=O)NC2=O)cc1)c1ccccn1", "note": "(configuration not stated)", "outcome": "inactive"}, {"smiles": "O=C(O)CCSCCC(=O)O", "outcome": "inactive"}, {"smiles": "O=C(COc1ccc(Cl)cc1)N1CCN(Cc2ccc3c(c2)OCO3)CC1", "outcome": "inactive"}, {"smiles": "CCCCCCCCC=O", "outcome": "inactive"}]}, {"target": "Estrogen receptor (Homo sapiens) (UniProt P03372)", "test": "OT_ER_ERaERa_1440: Odyssey Thera (OT) 24-hour HEK293T Protein-Complementation Assay for Estrogen Receptor-alpha/-alpha Homodimer (AID 2283349);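 further: hits raise fluorescence above DMSO for agonists and antagonists alike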", "method_in_brief": "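Stably transfected HEK293T; ERα LBD homodimer PCA. 24 h dosing, fluorescence intensity read, gain-of-signal vs DMSO.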", "values": [{"smiles": "CCCCCCCCCC=O", "outcome": "inactive"}, {"smiles": "CCCCOCCOCCOCCOCCO", "outcome": "inactive"}, {"smiles": "BrC1CCC(Br)C(Br)CCC(Br)C(Br)CCC1Br", "note": "(configuration not stated)", "outcome": "inactive"}, {"smiles": "CCN(CC)c1ccc2c(-c3ccccc3C(=O)O)c3ccc(=[N+](CC)CC)cc-3oc2c1", "AC50": "12.2 µM (active)"}, {"smiles": "CCCCCCCCC=O", "outcome": "inactive"}]}]}
